From PubChem BioAssay AID757 (NMMLSC, 2007) come the findings set out here.

The campaign covered roughly 190,000 compounds. About 520 (0.27%) were called active. About 2% were inconclusive and are not listed. The full list was thinned out, with actives kept by preference. Unmarked numbers belong to inactive results.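 How the source made its calls: active means GTP binding activity at least 20 points away from the 100% control level, either lower or higher; inconclusive means compound flagged as likely green fluorescent, judged across all proteins; inactive means the rest.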

In the test the target is Ras-related C3 botulinum toxin substrate 1 (Homo sapiens) (UniProt P63000). Description: wildtype Rac1 GTP binding modulators, primary screen, biochemical, GST-Rac1 beads, flow cytometry, multiplex (AID 757). The conditions noted are these: fluorescent GTP binding, at 10 µM, actives lie on both sides, 0 = cold GTP competed, 100 = untreated. (In general: In flow cytometry, cells or beads pass a laser one at a time.)
With `O=C(CSc1ccccc1)Nc1ccc(NC(=O)c2ccco2)cc1`, the GTP binding activity (% of control) was 101%. Consider `CCOC(=O)CSC1=N/C(=C/c2ccc(-n3cncn3)cc2)C(=O)N1C(C)=O`, for which the GTP binding activity (% of control) was 96%. Consider `CCOC(=O)CCCN1CC(O)=C(c2nc3ccccc3s2)C1=N`, for which the GTP binding activity (% of control) was 102%.

With `COc1ccc(S(=O)(=O)N2CCOCC2)cc1NC(=O)CSc1ncnc2ccccc12`, the GTP binding activity (% of control) is 93%. Then `Cc1ccc(Nc2c(F)c(F)c(F)c(F)c2C(=O)O)c(C)c1`, with 154% [activator] (active); and `CC(=O)c1cc(C#N)c(N2CCCCC2)nc1C`, with 97%. The result for `O=C(NC1CCCCC1)C1CCCN(S(=O)(=O)c2ccc(Br)s2)C1` (stereo unspecified) reads 100%; that for `COc1ccc(Br)cc1/C=N/Nc1ccc(Cl)c(C(=O)O)c1`, 93%; that for `O=C(NCCCN1CCOCC1)c1ccc([N+](=O)[O-])cc1[N+](=O)[O-]`, 102%. The result for `O=C(CNC1CCCCC1)NCC1(c2ccccc2)CCCC1` reads 98%; that for `CN(C)S(=O)(=O)c1ccc(NC(=O)N2CCOCC2)cc1`, 100%. For the compound `COc1ccc(C)cc1NC(=S)Nc1ccccc1SC`, the GTP binding activity (% of control) is 100%.

As to `O=C(Nc1ccccc1)N1CCN(C(=O)Nc2ccccc2)CC1`, the GTP binding activity (% of control) was 94%. The result for `O=c1cc(O)c(-c2cccc(C(F)(F)F)c2)c(Cl)[nH]1` reads 97%; that for `CCCCCN1CC(O)=C(c2ccccc2)C1=N`, 104%. For the compound `COc1ncnc2sc3c(c12)CCCC3`, the GTP binding activity (% of control) is 104%.

As to `CCc1ccc(Oc2nc([N+](=O)[O-])nn2C)cc1`, the GTP binding activity (% of control) was 98%.

Take `Cc1cc(C)nc(/N=C2\NC(=O)CC(C(=O)O)N2c2ccc(Cl)cc2Cl)n1` (stereo unspecified): the GTP binding activity (% of control) was 96%. Then `CC1CN(CCCOc2ccccc2-c2ccccc2)CC(C)O1` (stereo unspecified), with 94%. `O=C(/C=C\c1cn(-c2ccccc2)nc1-c1cccs1)N1CCOCC1`: the GTP binding activity (% of control) is 106%. Take `COc1cccc(NC(=O)c2ccc(S(=O)(=O)N(C)C)cc2)c1`: the GTP binding activity (% of control) was 104%. Turning to `CC(=O)c1c(C)[nH]c(C(=O)Nc2cc(S(=O)(=O)N(C)C)ccc2C)c1C`, the GTP binding activity (% of control) is 97%. As to `O=C(NNC(=O)c1ccc(Cl)cc1Cl)c1cccs1`, the GTP binding activity (% of control) was 96%.

For `O=C(CSc1nn(-c2ccc(F)cc2)c(=S)s1)NC1CCS(=O)(=O)C1` (stereo unspecified), the GTP binding activity (% of control) is 104%.

Regarding `COCCN(CCOC)C(=S)Nc1ccccc1Cl`, the GTP binding activity (% of control) is 95%. The result for `CCc1ccc(C(=O)OCC(=O)NCC(F)(F)F)cc1` reads 98%; that for `CCOc1ccc(S(=O)(=O)Nc2nccs2)cc1`, 94%; that for `O=S(=O)(NCc1ccccc1)c1ccc(S(=O)(=O)N2CCCC2)cc1`, 102%. Regarding `CSc1ncccc1C(=O)NC1CCCCCC1`, the GTP binding activity (% of control) was 99%. The result for `O=C(Nc1ccccc1C(=O)N1CCOCC1)c1ccc(Cl)cc1` reads 98%; that for `COCCN1C(=O)c2oc3c(C)cc(C)cc3c(=O)c2C1c1cccc(O)c1` (stereo unspecified), 104%. Then `COc1cc(C=O)c(Br)cc1OCC(=O)NCc1ccccc1`, with 97%.

On to `COCCn1c(C)cc(C(=O)CSc2nc3ccccc3c(=O)n2C(C)COC)c1C` (stereo unspecified), for which the GTP binding activity (% of control) is 97%. Then `O=C(NCCCN1CCOCC1)c1ccccc1NS(=O)(=O)c1ccc(Br)cc1`, with 100%; and `COc1ccc(/C=N/NC(=O)CNC(=O)c2ccc(S(=O)(=O)N3CCCC3)cc2)c(OC)c1`, with 98%; and `COc1ccc(NC(=O)c2cc3nc(-c4ccccc4)cc(C)n3n2)cc1OC`, with 78% (active). The result for `Nc1ccc(-c2sc(N)nc2-c2ccccc2)cc1` reads 98%; that for `O=C(CNC(=O)COc1ccccc1)NCCc1ccccn1`, 102%.

For `Cc1cc(C)c2c(NC(=O)C3CC3)nn(C)c2n1`, the GTP binding activity (% of control) was 98%. As for `CCOC(=O)c1sc(-c2cccc([N+](=O)[O-])c2)cc1N`, the GTP binding activity (% of control) is 101%.

`CCN(CCCNC(=O)CCn1c(=O)[nH]c2ccsc2c1=O)c1ccccc1`: the GTP binding activity (% of control) is 99%. Then `O=C(Nn1cnc2ccccc2c1=O)c1ccc([N+](=O)[O-])cc1Cl`, with 96%; and `Cc1nn(CC(=O)Nc2ccc3c(c2)OCO3)c(C)c1[N+](=O)[O-]`, with 100%; and `COc1ccccc1-c1noc(CSc2nc(C)cc(=O)[nH]2)n1`, with 93%. For `CCOc1cc(C2C(C(=O)OC(C)C)=C(C)NC3=C2C(=O)CCC3)cc([N+](=O)[O-])c1O` (stereo unspecified), the GTP binding activity (% of control) is 98%. Then `CCOC(=O)c1ccc(NC(=S)N2CCCC2)cc1`, with 96%.
